The values below come from PubChem BioAssay (NCATS).

Structures are written as SMILES. Values joined by “and” are separate entries in the source; they are usually repeats but may differ in a detail not shown here. Identical values can stand only once. Records with an inconclusive call do not appear. Active and inactive are the calls of the source. Unless noted, calls follow the shape of the dose curve; as a rule, active = well fitted curve in the direction sought with a large enough effect; inconclusive = small, poorly fitted or top-dose-only effect, or another doubt; inactive = no such curve, though single readings can be large; an effect the other way counts as inactive or inconclusive.

Test [1] in a line: qHTS Assay for Lipid Storage Modulators (AID 1519; calls by dose curve; as to activity change, negative = inhibition: % is scaled to controls: 0 for no effect and ±100 for the full control effect). As to conditions: Drosophila S3 cells, BODIPY lipid droplet/cell ratio, laser cytometry, cells loaded with oleic acid. The method in brief:
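Cells seeded at 5,000 per well were treated with compounds over a concentration series and loaded with oleic acid (400 uM, as added). Lipid droplet fluorescence (488 nm excitation, 500-530 nm channel) was read by laser-scanning cytometry and normalized to 20 uM Triacsin C.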
(In general: In qHTS, concentration-response curves come from the screen itself.)

Test [2] has as its target DNA repair nuclease/redox regulator APEX1 (Homo sapiens) (UniProt P27695). Description: qHTS Validation Assay for Inhibitors of the Human Apurinic/apyrimidinic Endonuclease 1 (APE1) (AID 1705;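 also: TAMRA fluorescence gain over two minutes as APE1 cuts a quenched THF abasic duplex; % is scaled to controls: 0 for no effect and ±100 for the full control effect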). The method, boiled down:
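Endonuclease activity of human APE1 is followed as dequenching when the enzyme incises a tetrahydrofuran abasic site in a short duplex labelled 5'-TAMRA/3'-BHQ-2 (50 nM final), after 15 min enzyme–compound preincubation at room temperature.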

A short description of test [3]: Counterscreen for APE1 Inhibitors: Fluorescent Dye Displacement Validation Assay (AID 1707).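 Also: plate controls were ThO with dsDNA and no compound for no effect and ThO without dsDNA for full effect.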 The method in brief:
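Reaction mixture of 250 nM Thiazole Orange and 50 nM double-stranded abasic-site DNA was dispensed, compounds were pin-transferred, and fluorescence was read at endpoint (480 nm ex, 540 nm em). Reduced fluorescence indicated dye displacement by DNA binding.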

The target of test [4] is Endonuclease 4 (Escherichia coli (strain K12)) (UniProt P0A6C1). Description: Counterscreen for APE1 Inhibitors: qHTS Validation Assay for Inhibitors of Endonuclease IV (AID 1708). Also: % is scaled to controls: 0 for no effect and ±100 for the full control effect. The method, boiled down:
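The reaction buffer contained 50 mM Tris-HCl pH 7.5, 50 mM NaCl, 2 mM MgCl2, 1 mM DTT and 0.01% Tween-20. Incision of a 50 nM fluorophore/quencher THF substrate by 2 nM enzyme was measured kinetically.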

The target of test [5] is Alpha-galactosidase A (Homo sapiens) (UniProt P06280). Kind of test: Counterscreen for Glucocerebrosidase Inhibitors: qHTS Assay for Human alpha-Galactosidase at pH 4.5 (AID 992). Also: 0% is about no effect. The method in brief: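 Steps: enzyme (2 nM final), then compound across 0.7 nM to 77 uM, then 80 uM fluorogenic galactopyranoside substrate; incubate 20 min at room temperature; quench at pH 10; measure fluorescence at 365/440 nm.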
In general terms: The purpose of a counterscreen is to sort out artefacts and off-target activity.

Test [6] addresses alpha-glucosidase (Oryza sativa, rice) (UniProt Q653V4). Kind of test: Counterscreen for Glucocerebrosidase Inhibitors: qHTS Assay for Rice alpha-Glucosidase at pH 5.0 (AID 997).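 Also: 0% = full activity with enzyme and -100% = basal without enzyme.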 The method, boiled down:
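Endpoint fluorogenic assay at pH 5.0: compounds (0.7 nM to 77 uM) titrated against 4 nM rice enzyme and 400 uM 4-MU-alpha-glucoside for 20 min at room temperature; NaOH/glycine stop, read ex 365/em 440 nm, Hill-fitted AC50.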

Test [7] is described as follows: Cell Viability - LYMP2-006 (AID 978). Also: % is scaled to controls: 0 for no effect and ±100 for the full control effect; nearly all actives have a fitted effect of over 60% in size. The method, boiled down: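 Concentration-dependent loss of intracellular ATP in a human lymphoblastoid line after 24 hr treatment at 37 C was measured by CellTiter-Glo luminescence, with AC50 values obtained from standard Hill-equation modelling.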
Test [8] in a line: Cell Viability - LYMP2-007 (AID 979).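 Also: cells exposed to compound for 24 h before reading; 0% = DMSO only and the negative end = 92 µM tetraoctylammonium bromide; nearly all actives have a fitted effect of over 60% in size.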 The method in brief:
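Measured via luciferase-based ATP quantitation: lymphoblastoid cells, 24 hr compound exposure at 37 C, AC50 from Hill fits.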

Test [9] is described as follows: Cell Viability - LYMP2-008 (AID 980).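 Also: cells exposed to compound for 24 h at 37 °C; % is scaled to controls: 0 for no effect and ±100 for the full control effect; nearly all actives have a fitted effect of over 60% in size.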 The method, boiled down: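 Measured: ATP-dependent luminescence, proportional to viable cell number, in human lymphoblastoid cells treated 24 hr with compound in complete culture medium. Values are AC50s from Hill-equation modelling of qHTS titrations.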
Test [10] can be described thus: Cell Viability - LYMP2-010 (AID 981). Also: % is scaled to controls: 0 for no effect and ±100 for the full control effect; nearly all actives have a fitted effect of over 55% in size. The method, boiled down:
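This 24 hr viability screen uses LYMP2-010 lymphoblastoid cells, quantifies ATP via luciferase luminescence, and derives AC50 from Hill fits of qHTS concentration-response data.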

Test [11] is described as follows: Cell Viability - LYMP2-012 (AID 982).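 Also: cellular ATP by luciferase luminescence where a drop means cytotoxicity; cells exposed to compound for one day before reading; 0% = DMSO only and full loss = 92 µM tetraoctylammonium bromide; nearly all actives have a fitted effect of over 55% in size.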
The nature of test [12]: Cell Viability - LYMP2-016 (AID 984). Also: % is scaled to controls: 0 for no effect and ±100 for the full control effect; nearly all actives have a fitted effect of over 55% in size. The method, boiled down: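 Acute toxicity in a Coriell human lymphoblastoid line is scored as loss of intracellular ATP over 24 h of treatment in complete medium. CellTiter-Glo signal is fitted across concentrations with the Hill equation to give AC50.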
The nature of test [13]: Cell Viability - LYMP2-018 (AID 985).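 Also: plate controls were DMSO only for no effect and tetraoctylammonium bromide at 92 µM for full effect; nearly all actives have a fitted effect of over 50% in size.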 The method, boiled down:
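In this qHTS viability assay, cells are treated for 24 hr and cellular ATP is quantified by luciferase-based luminescence, with tetraoctylammonium bromide as positive control.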

Test [14] is described as follows: Cell Viability - LYMP2-020 (AID 986).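 Also: cells exposed to compound for 24 h at 37 °C; plate controls were DMSO only for no effect and tetraoctylammonium bromide at 92 µM for full effect; nearly all actives have a fitted effect of over 55% in size.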 The method in brief: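 Cells at 2500 per well receive a 24 hr compound exposure at 37 C. Viability is measured as ATP-dependent luciferase luminescence, with AC50 modeled from qHTS concentration-response curves.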
Test [15] in a line: Cell Viability - LYMP2-022 (AID 987). The method in brief:
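In this qHTS cytotoxicity screen, compound titrations were incubated 24 hr at 37 C with human lymphoblastoid cells in complete medium. Luciferase-based ATP luminescence provided the viability signal.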

Test [16] can be described thus: Cell Viability - LYMP2-024 (AID 988).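 Also: plate controls were DMSO only for no effect and 92 µM tetraoctylammonium bromide for full effect; nearly all actives have a fitted effect of over 60% in size.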 The method in brief: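 Cells at 2500 per well received compound for 24 hr after a 5 hr settling period. Viability was scored by CellTiter-Glo luminescence, with AC50 from Hill fits.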
A short description of test [17]: Cell Viability - LYMP2-026 (AID 989).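 Also: cells exposed to compound for 24 h at 37 °C; % is scaled to controls: 0 for no effect and ±100 for the full control effect; nearly all actives have a fitted effect of over 50% in size.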 The method, boiled down: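 Acute toxicity screen in complete culture medium, with 24 hr compound exposure at 37 C. Viability read as cellular ATP via luciferase reaction, with tetraoctylammonium bromide (6.4pM to 92 uM) as positive control.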
The nature of test [18]: Cell Viability - LYMP1-002 - Assay at 24 hr (AID 993). Also: % is scaled to controls: 0 for no effect and ±100 for the full control effect. The method in brief:
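Viability was judged from intracellular ATP using a luciferase read-out, following a 24-hour compound incubation at 37 C of lymphoblastoid cells seeded at 2500 per well. Concentration-response data were fitted to the Hill equation for AC50.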

A short description of test [19]: Cell Viability - LYMP1-002 - Assay at 40 hr (AID 994). The method in brief: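 Concentration-dependent ATP loss after 40 hr treatment at 37 C defined toxicity; AC50 values were obtained by fitting the standard Hill equation.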
Where [20] appears, read: measured here: cell count channel max response.
Where [21] appears, read: measured here: lipid channel max response.

DNA repair nuclease/redox regulator APEX1 (Homo sapiens), sequence (P27695 whole entry, looked up): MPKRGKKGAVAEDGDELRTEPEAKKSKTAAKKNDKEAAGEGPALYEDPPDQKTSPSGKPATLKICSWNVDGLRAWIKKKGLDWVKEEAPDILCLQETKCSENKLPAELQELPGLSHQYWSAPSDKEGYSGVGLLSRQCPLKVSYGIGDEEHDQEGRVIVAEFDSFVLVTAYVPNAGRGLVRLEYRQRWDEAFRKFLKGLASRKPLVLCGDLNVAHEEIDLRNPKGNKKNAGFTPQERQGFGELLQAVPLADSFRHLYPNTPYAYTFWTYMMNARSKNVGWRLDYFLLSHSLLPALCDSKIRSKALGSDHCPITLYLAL
Alpha-galactosidase A (Homo sapiens), sequence (P06280 whole entry, looked up): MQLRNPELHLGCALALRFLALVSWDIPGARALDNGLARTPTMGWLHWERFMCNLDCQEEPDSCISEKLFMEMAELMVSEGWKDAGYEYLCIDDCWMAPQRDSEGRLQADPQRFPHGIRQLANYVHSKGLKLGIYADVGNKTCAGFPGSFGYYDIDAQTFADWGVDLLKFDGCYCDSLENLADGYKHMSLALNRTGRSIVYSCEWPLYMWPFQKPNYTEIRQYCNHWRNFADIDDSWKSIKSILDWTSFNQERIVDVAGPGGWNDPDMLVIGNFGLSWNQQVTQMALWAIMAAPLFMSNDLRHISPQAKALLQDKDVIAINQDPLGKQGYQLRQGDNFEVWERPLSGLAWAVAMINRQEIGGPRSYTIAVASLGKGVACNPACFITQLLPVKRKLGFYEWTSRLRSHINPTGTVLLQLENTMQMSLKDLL

Turning to `OCC(O)CN1CCN(c2ccccc2)CC1` (stereo not given), the activity change, negative = inhibition in test [1] (at 57.5 µM (top of the series)) was 11.8% (inactive). Also, the max response in [1] (setting [20]) stood at 18.2%; in test [1] (setting [21]), 35.4%.

`CSc1ccc2c(c1)N(CCC1CCCCN1C)c1ccccc1S2` (stereo not given): in test [1] (at 57.5 µM (top of the series)), the activity change, negative = inhibition was -0.301% (inactive). The max response was -6.02% in test [1] (setting [20]) and -4.98% in [1] (setting [21]). Also, the Potency result in test [2] and in test [3] was “inactive” in each case.

`Cn1cc[nH]c1=S`: the results for the activity change, negative = inhibition in [1] (at 25.7 µM (top of the series)) and in test [1] (at 57.5 µM (top of the series)) were -0.635% (inactive) and 4.03% (inactive), respectively. For the same compound, the max response is -10.4% and 8.98% in [1] (setting [20]); -9.93% and 13% in test [1] (setting [21]).

On to `CC1=C(/C=C/C(C)=C/C=C/C(C)=C/C(=O)O)C(C)(C)CCC1`, for which the activity change, negative = inhibition in test [1] (at 57.5 µM (top of the series)) is 0.149% (inactive). The results for the max response in test [1] (setting [20]) and in [1] (setting [21]) were -9.37% and -7.9%, respectively. Moreover, the Potency result in [2], in test [3] and in test [4] was “inactive” in each case.

For the compound `Nc1ccc(S(=O)(=O)NC(=O)c2ccccc2)cc1`, the activity change, negative = inhibition in test [1] (at 25.7 µM (top of the series)) was 2.01% (inactive); in [1] (at 57.5 µM (top of the series)) it was 8.83% (inactive). Besides, the max response in test [1] (setting [20]) is -14.6% and 20.6%; in [1] (setting [21]) it was -13.2% and 26.2%.

On to `CCCCOc1cc(C(=O)OCCN(CC)CC)ccc1N`, for which the activity change, negative = inhibition in test [1] (at 25.7 µM (top of the series)) was -1.04% (inactive). The max response in [1] (setting [20]) is -13.7%; in test [1] (setting [21]), -14%.

On to `CN(C)CCCN1c2ccccc2CCc2ccccc21`, for which the result in [5] and in test [6] was inactive. In addition, the activity change, negative = inhibition is -3.67% (inactive) in test [1] (at 25.7 µM (top of the series)); -1.66% (inactive) and 1.56% (inactive) in test [1] (at 57.5 µM (top of the series)). The max response in test [1] (setting [20]) was -3.16% and 7.78% and 14.5%; in test [1] (setting [21]) it was -7.45% and 10.3% and 14.3%. Besides, the Potency result in test [2] and in test [3] was “inactive” throughout.

`O=C(CCCN1CCN(c2ccccn2)CC1)c1ccc(F)cc1`: the activity change, negative = inhibition in [1] (at 25.7 µM (top of the series)) is 0.351% (inactive); in test [1] (at 57.5 µM (top of the series)) it was 15.3% (inactive). Further, the max response in test [1] (setting [20]) is -7.79% and 5.38%; in [1] (setting [21]), -10.2% and 27.2%.

`CC1(C)OC(=O)NC1=O`: the activity change, negative = inhibition in [1] (at 25.7 µM (top of the series)) is -0.879% (inactive). For the same compound, the results for the max response in test [1] (setting [20]) and in [1] (setting [21]) were -12% and -11.9%, respectively.

In the case of `Cc1cc(CC(=O)O)n(C)c1C(=O)c1ccc(Cl)cc1`, the compound was classed as inactive in [7], in test [11] and in test [16]. The Potency result in [8], in test [9], in test [10], in test [12], in [13] and in test [14] was “inactive” each time. Besides, the Potency entry in test [15], in test [17], in test [18] and in test [19] was “inactive” throughout. Also, the activity change, negative = inhibition was -0.167% (inactive) in [1] (at 25.7 µM (top of the series)) and 7.69% (inactive) in test [1] (at 57.5 µM (top of the series)). Further, the max response is -0.357% and 17.9% in test [1] (setting [20]); 0.164% and 28.7% in test [1] (setting [21]).

`O=c1cc(CO)occ1O`: in test [1] (at 57.5 µM (top of the series)), the activity change, negative = inhibition was 0.978% (inactive). Also, the values for the max response in [1] (setting [20]) and in test [1] (setting [21]) were 23.1% and 26.9%, respectively.

As to `CCCCCCCCCCCCCCCCCCOCC(O)CO` (stereo not given), in [1] (at 57.5 µM (top of the series)), the activity change, negative = inhibition is 4.1% (inactive). Moreover, the max response was found to be 15.6% in test [1] (setting [20]) and 19.9% in test [1] (setting [21]).

`CC(=O)c1ccc2c(c1)N(CCCN(C)C)c1ccccc1S2`: the activity change, negative = inhibition in test [1] (at 25.7 µM (top of the series)) was -1.98% (inactive). Also, the max response in test [1] (setting [20]) was 0.996%; in test [1] (setting [21]) it was -1.83%.

Turning to `CC(C(O)c1ccc(O)cc1)N1CCC(Cc2ccccc2)CC1` (stereo not given), the activity change, negative = inhibition in test [1] (at 57.5 µM (top of the series)) is 3.33% (inactive). In addition, the max response was 9.6% in [1] (setting [20]) and 16% in test [1] (setting [21]). Also, the Potency entry in test [2], in [3] and in test [4] was “inactive” each time.

Consider `CCN(CC)C(C)CN1c2ccccc2Sc2ccccc21` (stereo not given), for which the activity change, negative = inhibition in test [1] (at 57.5 µM (top of the series)) is 2.47% (inactive). Further, the figures for the max response in test [1] (setting [20]) and in test [1] (setting [21]) were -20.9% and -15.4%, respectively.
